Experimental data as given in PubChem BioAssay AID1745850 (National Center for Advancing Translational Sciences (NCATS), 2022).
Among all 2,100 compounds or so, about 260 (12%) were called active. Roughly 58% stayed inconclusive and do not appear here. Calls come from the whole dose curve; as a rule, active = well fitted cell-killing curve with a large enough effect; inconclusive = small, poorly fitted or top-dose-only effect, or effect the other way; inactive = flat fitted curve, though single readings scatter. Some of the results follow. Entries that show only a call come without a potency.
Potency is the fitted concentration of half-maximal effect.

Assay: Viability Counterscreen for Confirmatory qHTS for Inhibitors of ATXN expression; note: nearly all actives have a fitted effect of over 50% in size
Conditions: HEK-293 ATXN2-luc cells viability, CellTiter-Fluor, 24 h
Procedure, shortened: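 Cells with an ATXN2-luciferase reporter were dosed in a dilution series for 24 h at 37 degrees C. Viability was read first with Gly-Phe-AFC at 25 uM final (fluorescence, ex 405/em 540), then SteadyGlo luminescence. Medium-only wells defined 100% inhibition.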
With `COc1ccccc1N1CCN(Cc2ccc(O)c3ncccc23)CC1` the Potency was 2.82 µM (active).
For `CCc1nc2ccc(C(=O)N(C)Cc3ccccc3)cn2c1N(C)Cc1ccc(OC)cc1`, the Potency was “inactive”.
In the case of `O=C(CSCC(=O)Nc1ccccc1)N/N=C/c1c(O)ccc2ccccc12`, the Potency is reported as “inactive”.
For `COc1ccc(/C=C/C(=O)Nc2cccc(S(=O)(=O)N3CCCC3)c2)cc1OC`, the Potency was “inactive”.
With `CCCc1nc2c(c(=O)c3ccccc3n2C)c(=O)n1C1CCCCCC1` the Potency was 28.2 µM (active).
For `CCc1nc2ccccc2c(C(=O)OCC(=O)Nc2cccc(S(=O)(=O)NC3=NCCCCC3)c2)c1C`, the Potency was 25.1 µM (active).
For `COc1ccc(N(C)S(=O)(=O)c2ccc(Cl)c(C(=O)NCCc3ccc(Cl)cc3)c2)cc1`, the Potency was “inactive”.
In the case of `CC(C)[C@@H]1CC[C@@H](C)C[C@H]1OC(=O)C[n+]1cc(-c2ccc(Cl)cc2)n2c1CCCCC2`, the Potency is reported as 22.4 µM (active).
With `CCOC(=O)c1c(NC(=O)COC(=O)CNC(=O)c2ccco2)sc(C)c1C` the Potency was “inactive”.
For `CC(NC1=CC(=O)c2cccnc2C1=O)C(O)c1ccccc1` (stereo not given), the Potency was 31.6 µM (active).
With `CCCCC(=O)N(CCOC)c1nnc(-c2ccccc2C)s1` the Potency was “inactive”.
In the case of `CCn1c(/C=C/c2ccc([N+](=O)[O-])o2)nc2ccccc2c1=O`, the Potency is reported as 10 µM (active).
In the case of `Cc1ccc(-c2cc(C(=O)NCCCN3CCOCC3)no2)cc1`, the Potency is reported as “inactive”.
In the case of `CC(=O)Nc1cc(-c2ccc(C(=O)NC3CC3)cc2)cn2c(-c3cccc(C(C)=O)c3)cnc12`, the Potency is reported as “inactive”.
With `Cc1cc(N2CCN(c3nc(-c4ccccc4)cs3)CC2)c2ccccc2n1` the Potency was “inactive”.
With `O=C(N/N=C/c1c(O)n(Cc2ccccc2)c(=O)c2ccccc12)c1cccnc1` the Potency was “inactive”.
With `Cn1c2c(c(=O)[nH]c1=O)C(c1cccc(O)c1)C1=C(N2)c2ccccc2C1=O` (stereo not given) the Potency was 22.4 µM (active).
With `CCC(C)(C)c1ccc(OCCCC[n+]2ccc(C)cc2)c(C(C)(C)CC)c1` the Potency was “inactive”.
For `COc1ccc(/C=C2/CSC/C(=C/c3ccc(OC)c(OC)c3)C2=O)cc1OC`, the Potency was 11.2 µM (active).
In the case of `O=C1CCCC(O)=C1C=NCc1ccccc1`, the Potency is reported as “inactive”.
For `O=C(CN1C(=O)c2ccccc2S1(=O)=O)c1ccc(O)c(O)c1`, the Potency was “inactive”.
With `NC(Cc1ccc(F)cc1)c1csc(Nc2cc(NCc3ccco3)ncn2)n1` (stereo not given) the Potency was “inactive”.
With `CC(=O)c1sc(NC(=O)c2cc(-c3ccccc3)nn2-c2ccccc2)nc1C` the Potency was “inactive”.
In the case of `NC(=O)c1cccc(Nc2nc(C(N)Cc3ccc(C(F)(F)F)cc3)cs2)n1` (stereo not given), the Potency is reported as “inactive”.
For `COC(=O)Cc1[nH]n(-c2nc3ccccc3s2)c(=O)c1C(C)=Nc1ccc(C)cc1`, the Potency was “inactive”.
With `COCC(C)n1c(C)cc(C(=O)COC(=O)c2cccn2C)c1C` (stereo not given) the Potency was “inactive”.
For `Cc1ccc(SC2=C(N(C)C)C(=O)c3ccccc3C2=O)cc1`, the Potency was “inactive”.
In the case of `CC1(C)Cc2c(c(N3CCOCC3)nc3sc4c(NN)ncnc4c23)CS1`, the Potency is reported as 25.1 µM (active).
With `Oc1c(C(Nc2nccs2)c2ccc(C(F)(F)F)cc2)ccc2cccnc12` (stereo not given) the Potency was 15.8 µM (active).
In the case of `Cc1ccc(C(=O)N(C)CC(=O)Nc2ccc(Cl)c(C(F)(F)F)c2)cc1S(=O)(=O)N1CCCCC1`, the Potency is reported as 25.1 µM (active).
In the case of `COc1ccc(N2CCN(c3ccnc4cc(Cl)ccc34)CC2)cc1`, the Potency is reported as “inactive”.
For `CSc1sc(C(=O)NN)c2c1C1(CCC2)SCCS1`, the Potency was “inactive”.
For `CC(C)CCNC(=O)COc1cccc2c1OC(C)(C)C2`, the Potency was “inactive”.
For `CCc1ccc(NC(=O)C2CCN(S(=O)(=O)c3ccc4c(c3)CC(C)N4C(C)=O)CC2)cc1` (stereo not given), the Potency was “inactive”.
With `Cc1ccc2c(CC(=O)NNC(=O)c3ccccc3O)coc2c1` the Potency was “inactive”.
With `COc1cc(C#Cc2c(-c3cncn3C)n(C)c3ccc(-c4cnc(N5CCOCC5)nc4)cc23)cc(OC)c1` the Potency was “inactive”.
For `CC(C)(C)c1ccc(NC(=O)N2CCCN(c3c(Cl)cncc3Cl)CC2)cc1`, the Potency was “inactive”.
With `CCN(CC)CCNc1ccnc2cc(Cl)ccc12` the Potency was “inactive”.
For `Cc1ccc(/C=C2\SC(=S)N(CCCC(=O)Nc3cc(C)on3)C2=O)cc1`, the Potency was “inactive”.
With `CCC(=O)NC(c1ccc(Cl)cc1Cl)c1ccc2cccnc2c1O` (stereo not given) the Potency was 7.94 µM (active).
For `CNc1nc2c(N)ncnc2n1[C@H]1O[C@@H](CO)[C@H](O)[C@@H]1O`, the Potency was “inactive”.
For `CC(C)(C)c1ccc(CC(=O)N2CCC2(C)C(=O)Nc2cnc3ccccc3c2)cc1` (stereo not given), the Potency was “inactive”.
In the case of `S=C(NCc1ccc(Cl)cc1Cl)NC1CCCCC1`, the Potency is reported as “inactive”.
With `COc1cnc(-c2ccccn2)nc1NC(C)C` the Potency was 10 µM (active).
In the case of `O=C(N/N=C/c1cc(Cl)ccc1O)c1cccnc1`, the Potency is reported as “inactive”.
In the case of `CCOC(=O)N1CCN(Cc2cc(Cl)c3cccnc3c2O)CC1`, the Potency is reported as “inactive”.
For `CCc1cc[n+](C2=C([O-])c3ccccc3C(=O)/C2=N\S(=O)(=O)c2cccs2)cc1`, the Potency was 17.8 µM (active).
For `CCOC(=O)c1ccc(NC(=O)c2nc[nH]c2C(=O)N[C@H](C)c2ccccc2)cc1`, the Potency was “inactive”.
For `COc1ccccc1CNc1nc(NC(C)C)nc2cc(-c3ccccc3)sc12`, the Potency was 28.2 µM (active).
With `COCCNc1nc(-c2cc(C)n(CCc3ccc(OC)cc3)c2C)cs1` the Potency was “inactive”.
For `O=C(/C=C/NNC(=O)c1ccccc1)c1ccc([N+](=O)[O-])cc1`, the Potency was 12.6 µM (active).
For `COc1cc(CNCc2ccncc2)cc(Br)c1OCc1ccccc1F`, the Potency was “inactive”.
With `O=C(/C=C/Nc1ccc(S(=O)(=O)Nc2ncccn2)cc1)c1ccc(Cl)c(Cl)c1` the Potency was “inactive”.
With `Cc1c(C(=O)NCc2ccc(C(F)(F)F)cc2)sc(=O)n1Cc1cccc(F)c1` the Potency was “inactive”.
In the case of `COc1ccccc1NC(=S)NC(=O)c1ccc(Cn2cc(Br)cn2)cc1`, the Potency is reported as “inactive”.
For `COc1cc(C(=O)OC(C)C(=O)N2CCc3ccccc3C2)ccc1OCC(=O)N1CCOCC1` (stereo not given), the Potency was “inactive”.
In the case of `COc1cc(C)c(C(=O)CC(=O)c2c(C)cc(OC)cc2C)c(C)c1`, the Potency is reported as “inactive”.
For `Cc1cc(=O)[nH]c(N=N/C(=N/Nc2ccccc2C)c2ccccc2)n1`, the Potency was 12.6 µM (active).
For `COc1cc(NC(=O)c2cc(-c3ccccc3)nc3c2cnn3C(C)C)cc(OC)c1OC`, the Potency was “inactive”.
For `COc1ccc(C(=O)NCC(=O)N/N=C/c2ccc([N+](=O)[O-])s2)cc1OC`, the Potency was 22.4 µM (active).
With `O=C(N/N=C/c1cc(Br)cc(Br)c1O)c1cccc(N2CCCC2=O)c1` the Potency was “inactive”.
In the case of `CC[n+]1c(/C=C/c2c[nH]c3ccccc23)ccc2cc(C)ccc21`, the Potency is reported as 15.8 µM (active).
With `CN(Cc1ccccc1)C(=O)c1ccc(Nc2nc(C(N)Cc3ccccc3)cs2)nc1` (stereo not given) the Potency was 14.1 µM (active).
With `CS(=O)(=O)N(CC(O)CON=C1c2ccccc2-c2ccccc21)c1ccc(F)cc1` (stereo not given) the Potency was “inactive”.
In the case of `CCN(CC)c1ccc(/C=C/c2cccc[n+]2C)c(OC)c1`, the Potency is reported as 12.6 µM (active).
With `O=C(CNC(=O)C1COc2ccccc2O1)N/N=C/c1ccc(O)cc1O` (stereo not given) the Potency was “inactive”.
In the case of `Cc1ccc(NC(=O)CNc2cccc(Br)c2)cc1S(=O)(=O)N1CCOCC1`, the Potency is reported as “inactive”.
In the case of `CCOC(=O)[C@H]1[C@H]2COc3ccc(OC)cc3[C@@H]2N2C(=O)c3cc(OC)c(OC)cc3NC(=O)[C@@]12C`, the Potency is reported as “inactive”.
In the case of `CSCC[C@H](NC(=O)OC(C)(C)C)C(=O)N/N=C/c1cccc2cccnc12`, the Potency is reported as “inactive”.
For `CC(C)=CCc1c(O)cc2oc3c(CC=C(C)C)c(O)c(O)c(CC=C(C)C)c3c(=O)c2c1O`, the Potency was “inactive”.
In the case of `CCCCC(=O)NC(c1ccc(N(CC)CC)cc1)c1ccc2cccnc2c1O` (stereo not given), the Potency is reported as “inactive”.
In the case of `O=C1c2cccc3c([N+](=O)[O-])ccc(c23)C(=O)N1c1ccc(Cl)cn1`, the Potency is reported as “inactive”.
With `COc1ccc(O)c(/C=N/NC(=O)c2ccc(OCc3cccc(Br)c3)cc2)c1` the Potency was “inactive”.
For `Cc1noc2ncnc(N3CCN(c4cccc(Cl)c4)CC3)c12`, the Potency was “inactive”.
In the case of `CCCCC(=O)NNC(=S)NC(=O)c1ccc(C)cc1`, the Potency is reported as “inactive”.
With `O=c1c(Cc2ccccc2)c(O)nc2n1CCS2` the Potency was “inactive”.
For `N#C/C(=C\c1ccc([N+](=O)[O-])o1)c1nc2ccccc2[nH]1`, the Potency was 7.94 µM (active).
With `C=CCN1C=CC(=O)[C@@H](OC(=O)Nc2ccc(Br)cc2)[C@H]1c1ccccc1Br` the Potency was “inactive”.
For `CN(CCOc1ccc(Br)cc1)CC(O)COc1ccc(C#N)cc1` (stereo not given), the Potency was “inactive”.
With `O=C(CNS(=O)(=O)c1ccc([N+](=O)[O-])cc1)N/N=C/c1ccc(O)cc1O` the Potency was “inactive”.
In the case of `CCOC(=O)N(C)c1c(CC)nc2c(OCc3ccccc3OC)cccn12`, the Potency is reported as “inactive”.
With `CCn1c2ccccc2c2cc(NC(=O)COC(=O)c3cccc(S(=O)(=O)NC)c3)ccc21` the Potency was “inactive”.
For `Cc1ccc(N=Nc2ccc(O)c3ncccc23)cc1`, the Potency was 10 µM (active).
For `CCc1ccc(OCC(=O)N/N=C(\C)c2ccc(O)cc2O)cc1`, the Potency was “inactive”.
In the case of `COc1cccc(/C=N/Nc2nc3ccccc3n3cnnc23)c1O`, the Potency is reported as “inactive”.
For `COC1=C(c2ccccc2)C(=O)c2ccccc2C1=O`, the Potency was “inactive”.
For `Cc1cc(C)cc(NC(=O)CCc2nc3sc4c(c3c(=O)[nH]2)CCCC4)c1`, the Potency was “inactive”.
With `Nn1cnnc1N/N=C/c1cc(Br)cc(Br)c1O` the Potency was “inactive”.
With `CCC(CC)C(=O)c1c[nH]c(C(=O)NCc2ccccn2)c1` the Potency was “inactive”.
In the case of `Cc1c(N=C2C=CC(=O)c3ccccc32)c(=O)n(-c2ccccc2)n1C`, the Potency is reported as 28.2 µM (active).
In the case of `CCN(CC)S(=O)(=O)c1ccc(NC(=O)Nc2cccc(C(F)(F)F)c2)cc1`, the Potency is reported as “inactive”.
With `Cc1cc2c(c(/C=C/C(=O)c3ccccc3)c1)OC1(C=C2)Oc2ccccc2C(=O)N1C` (stereo not given) the Potency was 25.1 µM (active).
For `Cn1cc(SCC(=O)Nc2nc3ccccc3s2)c2ccccc21`, the Potency was “inactive”.
With `O=C(NCCc1ccccc1)c1ccc2nccnc2c1` the Potency was “inactive”.
In the case of `Nc1nc(NCCCN2CCOCC2)nc(Nc2ccccc2F)c1[N+](=O)[O-]`, the Potency is reported as “inactive”.
With `Cc1cccc(OCCCC(=O)Nc2nc3ccccc3[nH]2)c1` the Potency was “inactive”.
In the case of `Cc1ccccc1SCC(=O)N1CCN(c2ccc(C(F)(F)F)cn2)CC1`, the Potency is reported as “inactive”.
In the case of `Cc1ccc2nc(NC(=O)CSCC(=O)OCC(=O)c3ccc(Br)cc3)sc2c1`, the Potency is reported as “inactive”.
In the case of `COc1ccccc1-c1cc2nc(-c3ccccc3)cc(N3CCN(C(=O)c4ccoc4)CC3)n2n1`, the Potency is reported as 15.8 µM (active).
In the case of `COC(=O)C(Cc1ccc(O)cc1)NC(=O)C(C)Oc1ccccc1` (stereo not given), the Potency is reported as “inactive”.
